Consider 112 compounds from PubChem BioAssay AID504941 (Broad Institute, 2011).

Screen size: about 1,200 compounds; about 170 (14%) were called active. How the calls were made is not given here. The list is a sample of the results. Measured potencies and affinities stand elsewhere.

The assay is described as follows: E. coli Tat export inhibitors, dose response, cherry-pick, set 2, plate reader (AID 504941). The conditions noted are these: E. coli Tat transport reporter; series mostly up to 38 µM.
As to `O=C(Cc1ccccc1Cl)c1ccccc1`, the call was inactive.

Turning to `CCN(Cc1ccccc1)S(=O)(=O)c1c[nH]c(C(=O)OC)c1`, the call was inactive.

As to `O=C(O)Cn1cc(C(=S)N2CCOCC2)c2ccccc21`, the compound was called inactive.

As to `CCCCc1ccc(N=N/C(C(=O)Nc2ccc(NC(C)=O)cc2OC)=C(/C)O)cc1`, the result was inactive.

With `CC(=O)NC(Cc1ccc(F)c(F)c1)C(=O)NC1CCN(c2c(Cc3ccccc3)c(C)nc3ncnn23)CC1` (configuration not stated), the outcome was inactive.

With `O=C1CC(c2cc(-c3ccccc3)no2)C1`, the compound was called inactive.

Consider `CNC(=O)CNC(=O)Nc1ccc(C)cc1`, for which the result was inactive.

Regarding `CCN(C[C@H]1N[C@@](Cc2ccccc2)(C(=O)OC)[C@H]2C(=O)N(C)C(=O)[C@@H]12)C(C)=O`, the outcome was inactive.

Turning to `Cn1cc(CN2CCC(CO)(CCCc3ccccc3)CC2)c(-c2ccccc2)n1`, the result was inactive.

Regarding `Cc1ccc(NC(=O)c2ccc(Oc3ncccn3)cc2)cc1`, the compound was classed as inactive.

Turning to `Cc1cc(=O)[nH]c(SCC(=O)NCc2ccc3c(c2)OCO3)n1`, the call was inactive.

`CC(C)C(=O)Nc1ccc(Nc2ccccc2)cc1`: the result was inactive.

For `CCCCOc1ccc(NC(=O)c2cc(F)c(F)cc2Cl)cc1`, the compound was classed as inactive.

Take `O=C(Cn1nc(C(=O)O)c2ccccc2c1=O)NCc1ccco1`: the result was inactive.

Regarding `O=C(NCCc1ccccc1)c1n[nH]c2ccccc12`, the result was inactive.

Turning to `CCc1ccc(C(C(=O)NC2CCCC2)N(CCOC)C(=O)CCC(=O)Nc2cc(C)on2)cc1` (configuration not stated), the result was inactive.

Regarding `Cc1nc(SCc2ccc(C(=O)O)cc2)c2c(C)c(C)sc2n1`, the outcome was inactive.

On to `CN(C)CCCNC(=O)C(=O)NCC1CCCO1` (configuration not stated), for which the compound was called inactive.

`CCO[C@@H]1OC(C(=O)O)=C[C@H](C)[C@H]1CCCO`: the call was inactive.

For `CC(=O)Oc1ccc(C(=O)Cc2ccccn2)c(O)c1`, the compound was called inactive.

As to `CC(C)[C@@H](C(=O)N1CCNCC1)n1cc(CCO)nn1`, the result was inactive.

In the case of `NS(=O)(=O)c1ccc(CCNc2nc(C(F)(F)F)nc3ccccc23)cc1`, the call was inactive.

Turning to `CCOC(=O)c1cnn(-c2cc(C)c3ccccc3n2)c1N`, the call was inactive.

For the compound `CCSC(=O)NC12CC3CC(CC(C3)C1)C2`, the result was inactive.

Turning to `Cc1ccc(C)n1-c1ccc(-c2ccnc(N)n2)cc1`, the outcome was inactive.

As to `O=[N+]([O-])c1cccc(N(CC(O)CN2CCCCC2)S(=O)(=O)c2ccccc2)c1` (configuration not stated), the outcome was inactive.

For `C#CC(C)(CC)NC(=O)c1cc2cccc(CC=C)c2oc1=O` (configuration not stated), the compound was classed as inactive.

Consider `COc1ccc(S(=O)(=O)N2CCC(C(N)=O)CC2)cc1`, for which the result was inactive.

As for `CCOC(=O)c1c(NC(=O)CSc2n[nH]c(CNc3ccccc3)n2)sc(C)c1C`, the compound was called inactive.

Take `C=CCN1C=C2C(=O)C(C)(OC(=O)c3ccc(OC)cc3)C(=O)C(c3ccco3)=C2C=C1CCCC` (configuration not stated): the call was inactive.

In the case of `O=C(O)c1cccc(NC(=O)c2ccccc2)c1`, the result was inactive.

Consider `CC(C)N(c1ccccc1)c1ccc(NC(=O)COC(=O)CCN2C(=O)c3cccc([N+](=O)[O-])c3C2=O)cc1`, for which the compound was classed as inactive.

As to `O=C(CSc1cn(CCNC(=O)c2c(F)cccc2F)c2ccccc12)NCC1CCCO1` (configuration not stated), the call was inactive.

Consider `O=C(CSc1ncnc2c1nnn2Cc1ccccc1F)NCC1CCCO1` (configuration not stated), for which the call was inactive.

With `Cc1ccccc1OCC(=O)Nc1ccc(S(=O)(=O)Nc2onc(C)c2C)cc1`, the call was inactive.

For `O=C(/C=C/Nc1ccccc1Br)c1ccccn1`, the call was inactive.

Consider `CC1(C)CC(NC(=O)c2ccc(-c3ccc([N+](=O)[O-])cc3)o2)CC(C)(C)N1`, for which the result was inactive.

In the case of `Cc1ccc(NC(=S)NC(=O)c2ccc(F)cc2)cc1S(=O)(=O)Nc1ccccc1Cl`, the compound was called inactive.

Consider `C[C@H]1CN([C@@H](C)CO)C(=O)c2cccc(NS(=O)(=O)c3ccc(F)cc3)c2O[C@H]1CN(C)Cc1ccc(Cl)c(Cl)c1`, for which the compound was classed as inactive.

Take `COC(C(=O)Nc1ccnn1C1CCN(C(=O)c2ccc(C=O)cc2)CC1)c1ccccc1` (configuration not stated): the result was inactive.

In the case of `Cc1ccc(NC(=O)c2cccs2)cc1S(=O)(=O)Nc1cccc(Cl)c1`, the compound was classed as inactive.

In the case of `Cc1ccccc1-n1c(SCC(=O)N2CCOCC2)nc(O)c(Cc2ccccc2)c1=O`, the call was inactive.

In the case of `COCCn1c(=NC(=O)c2ccc3c(c2)OCCO3)sc2cc(S(N)(=O)=O)ccc21`, the compound was called inactive.

As to `CN1CCc2c(sc3nc(SCC(=O)N4CCOCC4)nc(N)c23)C1`, the result was inactive.

Turning to `COC(=O)C1(S(=O)(=O)C2(C(=O)OC)CCCC2)CCCC1`, the outcome was inactive.

For the compound `Cc1ccc(NCc2nnc3n2CCCCC3)c(C)c1`, the result was inactive.

Take `O=c1cc(O)nc[nH]1`: the call was inactive.

Regarding `CC1(C)CC(=O)C/C(=N\NC(=O)CCc2ccc(S(=O)(=O)N3CCOCC3)cc2)C1`, the call was inactive.

Regarding `COc1cccc(COC(=O)C2CC(=O)N(Cc3ccco3)C2)c1OC` (configuration not stated), the result was inactive.

Take `CCc1ccc2c(CSc3nnnn3C)cc(=O)oc2c1`: the result was inactive.

As to `O=c1[nH]c(N2CCCCC2)nc2c1CCCC2`, the compound was classed as inactive.

`S=c1nc(-c2ccccc2Br)[nH][nH]1`: the compound was called inactive.

Regarding `CCOC(=O)N1CCN(c2ccc(C(=O)CC)cc2F)CC1`, the outcome was inactive.

As for `CN(C)c1nc(SCC#N)nc(N2CCOCC2)n1`, the compound was called inactive.

As to `CCCC(=O)NC1=C(C#N)C2(CCCC2)Cc2ccccc21`, the outcome was inactive.

As for `c1ccc(CC2=NCCN2)cc1`, the result was inactive.

Regarding `O=C(Nc1cccc(NC(=O)c2ccco2)c1)c1ccccc1`, the result was inactive.

With `O=S(=O)(/N=C(/Nc1ccccc1)c1ccccc1)c1cccs1`, the compound was classed as inactive.

In the case of `N#Cc1ccccc1CSc1ccccn1`, the outcome was inactive.

As to `O=C1CCCN1Cc1ccccc1`, the compound was called inactive.

As for `COc1ccc(Cl)cc1S(=O)(=O)Nc1noc2ccccc12`, the outcome was inactive.

In the case of `Nc1ccccc1C(=O)NCC1(c2ccccc2)CCCC1`, the call was inactive.

With `Cc1ccccc1Nc1nnc(C)c(=O)[nH]1`, the compound was called inactive.

Turning to `Cc1ccc(C(=O)N2CCCC(CCC(=O)NCc3ccc(F)c(F)c3)C2)cn1` (configuration not stated), the call was inactive.

With `CCCc1cc(=O)oc2cc(OCC(=O)N(C)C)c(Cl)cc12`, the result was inactive.

Consider `C#CCNC(=O)C1=C[C@H](c2csc3ccccc23)[C@@H](CCCO)[C@H](OCC)O1`, for which the call was inactive.

Consider `COc1cc(OC)cc(C(=O)N(CN2CCCC2=O)c2ccccc2OC)c1`, for which the compound was called inactive.

For the compound `CCOCCCNC(=S)NCCNc1nc2ccc(C)cc2cc1C#N`, the compound was classed as inactive.

In the case of `Cc1ccsc1C1C(C#N)=C(N)OC2=C1C(=O)CC(C)C2` (configuration not stated), the compound was called inactive.

`CC(=O)N(Cc1ccc(F)cc1)c1cccc(C)c1C`: the compound was called inactive.

Regarding `Cc1ccc(NC(=O)C(c2ccc(Cl)cc2)N2CCCCC2)cc1` (configuration not stated), the result was inactive.

On to `Cc1cc(C)n2nc(SC(C)C(=O)N3CC(C)OC(C)C3)nc2n1` (configuration not stated), for which the compound was called inactive.

Consider `Cc1cc(C(=O)N2CCN(c3ccccc3)CC2)no1`, for which the outcome was inactive.

Consider `CC1=C(C#N)C(c2cn(-c3ccccc3)nc2-c2cccs2)C(C#N)=C(C)N1`, for which the call was inactive.

Consider `Cc1nc2ncnn2c(C)c1CCC(=O)N1CCCCC1`, for which the compound was called inactive.

In the case of `CCNC(=O)OCC12CC3CC(CC(C3)C1)C2`, the compound was classed as inactive.

As for `CCOc1ccccc1NC(=O)NCc1ccc2c(c1)OCO2`, the result was inactive.

As for `O=C1CN(C(=O)COC(=O)c2cc(S(=O)(=O)N3CCOCC3)ccc2Cl)c2ccccc2N1`, the compound was classed as inactive.

With `Cc1ccc(-c2n[nH]c3c2C(c2ccccc2)N(c2ccc(C(=O)O)cc2)C3=O)cc1` (configuration not stated), the call was inactive.

For the compound `COc1ccc(CN2CCN(C(=O)C3CCC(CNS(=O)(=O)c4ccccc4)CC3)CC2)c(OC)c1OC` (configuration not stated), the call was inactive.

Regarding `Cc1nn(-c2ccccc2)c2nc3c(cc12)C(=O)CCC3`, the result was inactive.

On to `COc1ccc(-n2c(Cc3cccn3C)nnc2SCC(=O)Nc2ccc(C(C)=O)cc2)cc1`, for which the compound was classed as inactive.

Regarding `CC(=O)c1ccc(NC(=O)CSc2nc(N3CCOCC3)nc(N3CCOCC3)n2)cc1`, the result was inactive.

`Cc1ccc(-c2nc3ccccc3s2)cc1NC(=S)NC(=O)c1cccc2ccccc12`: the result was inactive.

On to `COc1ccc(-c2nc3ccccc3o2)cc1NC(=O)c1ccc(Br)o1`, for which the compound was classed as inactive.

As to `Cc1cc(NC(=O)C2CC2)ccc1NC(=O)c1cccs1`, the call was inactive.

Consider `CC1=NN(c2ccccc2)C(=O)C1c1ccccc1` (configuration not stated), for which the call was inactive.

For `O=C(NCCOC(=O)c1cccs1)c1cccnc1`, the outcome was inactive.

With `CCOC(=O)CNS(=O)(=O)Cc1ccccc1`, the compound was classed as inactive.

With `CCOC(=O)CNC(=O)c1ccccc1`, the outcome was inactive.

On to `Cc1cc2ncn(CCOc3ccccc3)c2cc1C`, for which the call was inactive.

Take `COc1ccc(/C=C(/NC(=O)c2cccc([N+](=O)[O-])c2)C(=O)O)cc1OC`: the outcome was inactive.

Take `CC(C)(C)OC(=O)N(CCc1ccccc1)Cc1cccc(OCc2cccc(NC(=O)/C=C/c3ccccc3)c2)c1`: the result was inactive.

Consider `O=C(Nc1cccnc1Cl)c1noc2c1CCc1ccccc1-2`, for which the outcome was inactive.

Turning to `Cc1ccc(CN(C(=O)c2sc3ccccc3c2Cl)C2CCS(=O)(=O)C2)cc1` (configuration not stated), the compound was classed as inactive.

On to `COc1ccccc1-n1nc(C(=O)Nc2ccc3c(c2)OCO3)c2ccccc2c1=O`, for which the compound was called inactive.

Take `C=CCNC(=O)c1ccccc1NC(=O)Nc1ccccc1`: the result was inactive.

In the case of `COCCN(C(=S)Nc1c(C)cc(C)cc1C)C(C)c1cccnc1` (configuration not stated), the compound was classed as inactive.

As to `CCOCCCNC(=O)c1ccc(Cn2c(=S)[nH]c3c([nH]c4ccc(OC)cc43)c2=O)cc1`, the call was inactive.

`CCOC(=O)Cc1c[nH]c2ccc([N+](=O)[O-])cc12`: the compound was called inactive.

As to `O=C(/C=C/c1ccccc1)Nc1cc(S(=O)(=O)N2CCOCC2)ccc1N1CCCC1`, the outcome was inactive.

In the case of `COc1ccc(N=C2SC(C(=O)O)CC(=O)N2Cc2ccc(OC)c(OC)c2)cc1` (configuration not stated), the call was inactive.

On to `CNC(=O)C1CCN(S(=O)(=O)c2c(C)noc2/C=C/c2cccc(OC)c2)CC1`, for which the call was inactive.

As to `COc1cc(/C=N/NC(=O)c2ccccn2)ccc1OC(=O)c1ccc(Br)cc1`, the outcome was inactive.

On to `COc1ccc([N+](=O)[O-])cc1/C=N/NC(=O)Cc1ccccc1`, for which the compound was classed as inactive.

As to `C=CCNC(=S)Nc1cccc2[nH]ncc12`, the compound was called inactive.

Turning to `O=C(O)c1cn(-c2ccc(F)cc2)c2cc(N3CCNCC3)c(F)cc2c1=O`, the call was inactive.

Take `CN1C2CCC1CC(NS(=O)(=O)c1cc(Cl)c(Cl)cc1Cl)C2` (configuration not stated): the compound was classed as inactive.

For `CCCCSc1nc2c(c(=O)[nH]c(=O)n2C)n1CCc1ccccc1`, the compound was classed as inactive.

For `O=C(CCc1nc2ccccc2c(=O)[nH]1)OCC(=O)c1cccc(Cl)c1`, the result was inactive.

`COc1ccc(S(=O)(=O)N2CCOCC2)cc1NC(=O)c1ccc2c(c1)OCO2`: the compound was called inactive.

For `CCOc1ccc(S(=O)(=O)N2CCCCC2)cc1NC(=O)CN1C(=O)NC(CC)(c2ccccc2)C1=O` (configuration not stated), the call was inactive.
